# Screening results from PubChem.
# A selection: hits, their analogues and other compounds. The true share with any hit is near 10%.
# JMJD2A Tudor – JMJD2A Tudor domain (human) inhibition; AlphaScreen JMJD2A-Tudor / H3K4me3 peptide binding; Potency, µM (top dose mostly 114 µM), usual class: inhibitors; hit rate 4.4% among 390,000; AID 504339; also: nearly all actives have a fitted effect of over 50% in size
# HP1b chromo inh – HP1-beta chromodomain-methylated histone interaction inhibition; P83916; AlphaScreen HP1-beta / biotin-H3K9me3 peptide binding; Potency, µM (series often up to 114 µM), actives largely listed as inhibitors; hit rate 0.56% among 390,000; AID 540317; also: nearly all actives have a fitted effect of over 70% in size
# Target sequence (P83916 whole entry, looked up): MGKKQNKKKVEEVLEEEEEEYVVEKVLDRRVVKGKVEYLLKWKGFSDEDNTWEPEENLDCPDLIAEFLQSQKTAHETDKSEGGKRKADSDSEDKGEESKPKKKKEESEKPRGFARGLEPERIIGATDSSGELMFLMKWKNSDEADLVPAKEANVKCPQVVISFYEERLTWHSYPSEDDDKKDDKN
#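 HP1-beta protein (50 nM final) preincubated 30 min at room temperature with biotinylated H3(1-18)K9me3 peptide (50 nM) in PBS pH 7.4, 0.01% Tween-20, then compound added for 30 min. AlphaScreen streptavidin donor/nickel chelate acceptor beads (10 ug/mL final), 30 min dark, luminescence read.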
# G9a block – G9a (human) methyltransferase inhibition | Potency, µM (highest dose often 102 µM), actives largely listed as inhibitors | hit rate 8.8% among 350,000 | Q96KQ7 | G9a H3K9 monomethylation, AlphaScreen, 2 h; also: nearly all actives have a fitted effect of over 75% in size
# Target sequence (Q96KQ7 913-1193 limits assumed): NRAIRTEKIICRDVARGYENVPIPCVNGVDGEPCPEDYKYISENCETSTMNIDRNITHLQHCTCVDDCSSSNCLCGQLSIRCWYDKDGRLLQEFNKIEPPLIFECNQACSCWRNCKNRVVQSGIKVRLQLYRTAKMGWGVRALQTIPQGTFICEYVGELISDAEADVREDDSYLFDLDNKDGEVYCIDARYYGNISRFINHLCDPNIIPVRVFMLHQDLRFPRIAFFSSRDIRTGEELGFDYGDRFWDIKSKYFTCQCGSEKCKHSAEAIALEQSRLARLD
#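 Enzyme 20 nM + cpd, 15 min RT; add b-H3K9 pep 500 nM / SAM 20 uM; 2 h RT; anti-H3K9me1 Ab 0.5 ug/mL + SA donor / anti-rabbit acceptor beads 20 ug/mL each, 10 min; AlphaScreen read.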
# GLS inhibitor – glutaminase GLS (human) inhibition | AID 624170 | hit rate 0.21% among 410,000 | GLS enzymatic activity, qHTS titration | O94925 | Potency, µM (doses to about 45.5 µM), actives largely listed as inhibitors
#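 Assay buffer: 45 mM KH2PO4 pH 8.2, 0.02% Tween-20. hKGA acts on L-glutamine (1 mM solution added); product glutamate is reported by an oxidase/peroxidase Amplex Red coupling, with fluorescence taken at baseline and 30 min.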
# BAZ2B block – blocks human BAZ2B; Q9UIF8; AlphaScreen BAZ2B-H3K14Ac peptide displacement; Potency, µM (top dose mostly 114 µM), most hits filed as inhibitors; hit rate 4.4% among 360,000; also: nearly all actives have a fitted effect of over 60% in size
#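 AlphaScreen luminescence quantifies BAZ2B engagement of H3K14Ac peptide; the protein and biotinylated peptide are both at 50 nM final, buffer PBS pH 7.4 with 0.01% Tween-20, all steps at room temperature.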
# A number is an active result; . = inactive; ? = inconclusive; / = no result given; [ ] = another dose, or the depositor's remark. Calls follow the shape of the dose curve; as a rule, active = well fitted curve in the direction sought with a large enough effect; inconclusive = small, poorly fitted or top-dose-only effect, or another doubt; inactive = no such curve, though single readings can be large; an effect the other way counts as inactive or inconclusive.
SMILES,JMJD2A Tudor,HP1b chromo inh,G9a block,GLS inhibitor,BAZ2B block
O=C(c1ccccc1Oc1ccccc1)N1CCN(c2ccccc2)CC1,.,.,40µM,.,.
CCCN1C(=O)/C(=C/c2ccncc2)SC1=S,?,?,44.7µM,.,25.1µM
O=c1[nH]c(CSc2nnc(COc3ccccc3)n2-c2ccccc2)nc2ccccc12,?,.,4.47µM,.,.
Cc1cc(Nc2ccccc2)nc(-c2ccccc2O)n1,.,.,.,.,.
CC1(C)OC(=O)C2=C(CC(CCc3ccccc3)OC2c2ccccc2)O1 (stereo not given),/,/,/,.,/
N/C(=N\OC(=O)c1ccc(Br)o1)c1ccccn1,.,.,20µM,.,.
COc1ccc(C(=O)Nc2ccccc2N2CCOCC2)cc1S(=O)(=O)N1CCCC1,.,.,.[12.7 µM],.,.
CCOc1cc(CNC(=O)c2ccc3c(c2)NC(=O)C2CCCCN32)cc(OCC)c1OCC (stereo not given),.,.,.,.,.
CCCCCNC(=O)C(=O)C1C(=O)Nc2ccccc21 (stereo not given),?,.,/,.,79µM
Clc1ccc(-n2nnnc2-c2cnc3ccc(Cl)cc3c2-c2ccccc2)cc1,.,.,.,.,.
CCc1nnc(NC(=O)CSc2nnc(-c3cc4ccccc4cc3O)n2CC)s1,.,.,28µM,.,.
N#Cc1cc2ccccc2nc1SCC(=O)NC1CC1,.,.,50.1µM,.,.
O=C(CSc1nnc(SCc2ccccc2Cl)s1)N/N=C/c1c[nH]c2ccccc12,.,.,.,.,.
O=S(=O)(CC(CN1CCCCC1)N1CCCCC1)c1ccccc1 (stereo not given),.,.,.,.,.
N#Cc1c(NC(=O)COC(=O)C2CC3C=CC2C3)oc(-c2ccccc2)c1-c1ccccc1 (stereo not given),.[11.4 µM],.,7.08µM,.,?
CO/N=C(/C(=O)NC1C(=O)N2C(C(=O)O)=C(CSc3nc(=O)c(O)nn3C)CSC12)c1csc(N)n1 (stereo not given),/,/,.[2.33 µM],28µM,/
CC(C)CN(C(=O)CN(C)C(=O)c1ccco1)c1c(N)n(CC(C)C)c(=O)[nH]c1=O,.,.,50.1µM,.,.
CCC(CC)C(=O)NCCN1CCN(C(=O)C(CC)CC)CC1,.,.,5.62µM,.,.
CC(C)(C)C(=O)Nc1ccnn1C1CCN(C(=O)c2ccc(Cl)cc2F)CC1,.,.,/,.,.
O=C(CCN1C(=O)C2C3C=CC(C3)C2C1=O)N1CCCCC1 (stereo not given),.,.,.,.,.
O=C(CN1CCCCCC1)Nc1ccccc1F,2.24µM,?,8.91µM,.,56.2µM
O=S(=O)(NC1CCCCC1)c1ccc(Br)s1,.,.,.,.,.
COc1ccc(CNCCNC(=O)c2cccs2)c(OC)c1OC,22µM,.,14µM,.,56µM
CCc1cccc(NC(=O)Nc2csc3c2CCCC3)c1,.,.,.,.,.
CCOC(=O)C1(CCOC)CCN(Cc2cnc(-c3cccc(C)c3)nc2)CC1,.,.,45µM,.,.
SMILES,JMJD2A Tudor,HP1b chromo inh,G9a block,GLS inhibitor,BAZ2B block
CN(C)CCCN(C(=O)COc1ccccc1)c1nc2cc3c(cc2s1)OCCO3,.,.,/,.,.
O=C(CN1CCN(S(=O)(=O)c2cc(Cl)ccc2Cl)CC1)Nc1ccc2c(c1)OCCO2,.,.,20µM,.,.
COc1cccc(Cc2n[nH]c(=S)n2Cc2ccco2)c1,14.1µM,.,7.94µM,.,.
COc1ccc(S(=O)(=O)N2CCN(CC(=O)c3[nH]c(C)c(C(C)=O)c3C)CC2)cc1OC,.,.,.[12.7 µM],.,.
COc1ccc(C(=O)OCC(=O)Nc2nc3c(F)c(F)c(F)cc3s2)cc1OC,.,.,.,.,.
O=C(CCC1CCCC1)N1CCC(N2CCN(c3ccccc3)CC2)CC1,1.4µM,?,?,.,32µM
CC(=O)N1CCN(S(=O)(=O)c2ccc3c(c2)OCCO3)CC1,.,.,.[12.7 µM],.,.
O=[N+]([O-])c1ccc(N2CCN(CCO)CC2)c2ncccc12,.,.,.,.,.
Nc1ccccc1C(=O)NNc1c2ccccc2nc2ccccc12,32µM,18µM,18µM,.,28µM
CNc1csc(C)c(C)c1=O,.,.,?,.,?
